GLD-1 RNA inh: GLD-1/TGE RNA complex disruptors, primary screen, biochemical, fluorescence polarization; Female germline-specific tumor suppressor gld-1 (Caenorhabditis elegans), Q17339; purified GLD-1 + fluorescein TGE RNA; 320,000 compounds, 0.44% hits; inhibition, % at 5.96 µM;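 active = percent inhibition above a per-plate cutoff, the plate mean of test compounds plus 3 SD, cut at about 30% in these data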;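 note: 0% = DMSO wells with GLD-1 and probe and 100% = wells lacking GLD-1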
Target sequence (Q17339 whole entry, looked up): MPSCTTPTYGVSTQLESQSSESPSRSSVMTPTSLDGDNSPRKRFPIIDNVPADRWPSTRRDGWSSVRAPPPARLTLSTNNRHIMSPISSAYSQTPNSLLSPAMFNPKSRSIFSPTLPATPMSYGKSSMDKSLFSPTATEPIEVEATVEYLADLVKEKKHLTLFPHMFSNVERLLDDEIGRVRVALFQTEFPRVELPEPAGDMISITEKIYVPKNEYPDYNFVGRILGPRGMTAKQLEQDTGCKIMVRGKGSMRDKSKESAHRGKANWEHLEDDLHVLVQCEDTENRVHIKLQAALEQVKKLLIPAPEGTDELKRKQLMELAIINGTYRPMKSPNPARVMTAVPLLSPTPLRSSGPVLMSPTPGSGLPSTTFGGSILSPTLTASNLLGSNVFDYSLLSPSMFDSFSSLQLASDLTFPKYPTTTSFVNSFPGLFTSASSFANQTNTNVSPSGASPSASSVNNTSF
eLon inh: inhibitors of E. coli Lon protease, primary screen, biochemical, fluorescence polarization; purified E. coli Lon protease; inhibition, % at 7.94 µM; 360,000 compounds, 0.42% hits; AID 602123, 2011; in the data active = inhibition above about 13%, passing the limit was not always enough;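 note: 0% = enzyme with probe and DMSO and 100% = no enzyme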
Bcl-xL primary: inhibitors of human Bcl-xL, primary screen, biochemical, fluorescence polarization, HTS. Bcl-2-like protein 1 (Homo sapiens), Q07817. GST-Bcl-xL / FITC-Bim BH3 peptide fluorescence polarization. inhibition, % at 10.9 µM. 320,000 compounds, 0.7% hits. AID 2129, 2009;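 active = inhibition above the mean of all tested compounds plus 3 SD, cutoff set per campaign, cut at about 30% in these data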;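 note: 0% = DMSO wells and 100% = unlabeled Bim-BH3 peptide competitor; inhibitors lower millipolarization by displacing the labeled peptide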
Keap1-Nrf2 PPI: Keap1-Nrf2 protein-protein interaction inhibitors, primary screen, biochemical, fluorescence polarization, single point. Keap1 Kelch-Nrf2 peptide fluorescence polarization, 1536-well. inhibition, % at 9.4 µM. 340,000 compounds, 0.15% hits. AID 504523, 2011; in the data active = inhibition above about 12%;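 note: human Keap1 Kelch domain with fluorescein labeled Nrf2 9mer peptide probe; 0% = neutral control wells and 100% = peptide positive control; higher means more block of Keap1 binding to Nrf2 peptide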
MCL1-BIM inh: inhibitors of MCL1 binding to BIM-BH3, primary screen, biochemical, fluorescence polarization; 320,000 compounds, 0.68% hits; inhibition, % at 10.9 µM; AID 2057, 2009; GST-MCL1 / FITC-Bim-BH3 fluorescence polarization;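 active = inhibition above the mean inhibition of all tested compounds plus 3 SD, set per campaign, cut at about 40% in these data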;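 note: 0% = DMSO wells and 100% = unlabeled Bim-BH3 peptide control; higher means more loss of mP so more displacement of Bim peptide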
C-LANA FP: inhibitors of KSHV C-LANA binding to DNA, primary screen, biochemical, fluorescence polarization, FAM-LBS DNA, MBP-C-LANA, single point. Kaposi's sarcoma herpesvirus LANA C-terminal domain (residues 932-1162) DNA binding. inhibition, % at 9 µM. 340,000 compounds, 0.078% hits. AID 504423, 2011;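 active = highest replicate inhibition at or above 60% at 9 µM, even if other replicates fall short; inactive = all replicates below 60% inhibition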;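 note: 0% = neutral control wells and 100% = 4 µM acridine orange control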
Bcl-xL conf: Bcl-xL inhibitors blocking Bim BH3 binding, confirmation, counter-screen for MCL1 inhibitor project, biochemical, fluorescence polarization; inhibition, % at 10.9 µM; 1,700 compounds, 54% hits; shares compounds with MCL1-BIM inh; AID 2166, 2009; GST-Bcl-xL / FITC-Bim BH3 peptide FP binding;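 active = inhibition above a cutoff equal to the mean inhibition of all tested compounds plus 3 SD, cut at about 30% in these data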;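 note: 0% = DMSO wells and 100% = unlabeled Bim BH3 control peptide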
MCL1 inh confirm: inhibitors of MCL1 binding to BIM-BH3, confirmation, biochemical, fluorescence polarization, triplicate; shares compounds with MCL1-BIM inh; GST-MCL1 / FITC-Bim-BH3 fluorescence polarization; 1,700 compounds, 61% hits; inhibition, % at 10.9 µM; AID 2168, 2009;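 active = inhibition above the average of all tested compounds plus 3 SD, cut at about 40% in these data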;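 note: 0% = DMSO wells and 100% = unlabeled Bim-BH3 control peptide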
* hit, by the source's call; / = no result shown; + = active, no number. Only some compounds are listed: those with a hit (about 1.3% of all), similar ones and a draw of the others.

SMILES	GLD-1 RNA inh	eLon inh	Bcl-xL primary	Keap1-Nrf2 PPI	MCL1-BIM inh	C-LANA FP	Bcl-xL conf	MCL1 inh confirm
O=C(CSc1nnc(SCc2ccccc2)s1)N/N=C/C=C/c1ccco1	5	-11	9	5	58*	0	23	67*
CCOc1ccc2ccccc2c1/C=N/NC(=O)c1ccc(C)nc1	8	-16	1	-3	0	-2	/	/
COc1ccc(N=Cc2cc(Cc3ccccc3Cl)cc([N+](=O)[O-])c2O)cc1OC	6	-10	-12	-6	-18	0	/	/
CC1(C(=O)NS(=O)(=O)c2cccc(OC(F)F)c2)CCN1C(=O)CC(c1ccccc1)c1ccccc1 (stereo unspecified)	/	0	/	/	/	/	/	/
COc1cc(Cl)c(C)cc1NC(=O)CSc1sc2c(O)cc(=O)[nH]c2c1C#N	0	-18	12	1	43*	3	11	14
CC(=O)N1c2ccc(Cl)cc2C2C=CCC2C1c1cccc2ccccc12 (stereo unspecified)	6	-7	3	-1	-6	-1	/	/
N#C/C(=C\c1ccc(O)c(O)c1)C(=O)N1CCCC1	-2	-5	11	-3	7	2	/	/
O=c1[nH]cnc2sc3c(c12)CN(Cc1ccccc1)CC3	-9	10	73*	0	58*	0	22	17
CCN(CC)c1ncnc2c1cnn2Cc1ccc(C)cc1	-6	5	3	6	45*	2	8	9
CC(C)OCCCn1c(=N)c(C(N)=S)cc2c(=O)n3ccccc3nc21	11	-33	83*	-1	82*	2	70*	86*
Cc1ccc(NC(=O)c2ccc(Cl)c(N3C(=O)CCC3=O)c2)cc1	7	-6	6	-2	10	-1	/	/
CCOC(=O)C1=C(C)S/C(=C\N(C)C)C1=O	9	-5	2	0	14	4	/	/
Cc1ccc(C(=O)NCCCNC(=O)c2ccc(Cl)cc2)cn1	7	0	1	-2	-4	-3	/	/
CC(C)c1ccc(Nc2c([N+](=O)[O-])c(=O)n(C)c3ccccc23)cc1	4	-5	7	0	3	1	/	/
CCOC(=O)C1=CCN(S(=O)(=O)c2ccccc2C)C1c1cccc(F)c1 (stereo unspecified)	/	-3	/	/	/	/	/	/
O=c1ccc2cc3c([nH]c4ccc(Br)cc43)oc-2c1O	8	-32	46*	55*	85*	10	24	69*
O=S(=O)(Nc1nc2ccccc2nc1-[n+]1cccc(N=C([O-])c2ccccc2Cl)c1)c1ccccc1	13	/	71*	/	84*	/	60*	90*
Cc1ccnc(Nc2nc(-c3ccc(O)c(O)c3)cs2)c1	15	11	29	0	42*	-2	36*	42*
COC1OC(COC(=O)c2ccccc2)C(OC(=O)c2ccccc2)C1OC(=O)c1ccccc1 (stereo unspecified)	10	6	2	-2	-4	3	/	/
O=C1/C(=C2\C(=O)N(Cc3ccc(F)cc3)c3ccccc32)SC(=S)N1CCS(=O)(=O)O	-4	-4	21	1	43*	-2	23	39
Nc1nc(SCC(=O)O)[nH]c(=O)c1NC(=O)c1ccco1	28	-7	41*	3	55*	0	3	3

From PubChem
